Source: PubChem (National Center for Advancing Translational Sciences (NCATS))
VP16 counter: counter-screen for ROR gamma inhibitors: Gal4-VP16 reporter | Drosophila S2 Gal4-VP16 UAS-luciferase, luminescence, 20 h | Potency, µM (highest dose often 53.6 µM), without a hit: at the top dose activity, negative = inhibition, hits mostly inhibitors | 3.5% of 310,000 active;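 note: Gal4-VP16 expression switched on by copper sulfate through the metallothionein promoter; potency is the fitted concentration of half-maximal effect; % is set by controls: 0 for no effect and ±100 for the full control effect; nearly all actives have a fitted effect of over 50% in size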
MCF10A rerep: inducers of DNA re-replication in MCF 10A breast cells. MCF 10A DNA re-replication, Hoechst nuclear intensity, 48 h. Potency, µM (titrated, usually from 46.1 µM), for the others: at the highest dose activity, positive = re-replication, hits mostly activators. 2.9% of 350,000 active; note: potency is the fitted concentration of half-maximal effect; % of control where 0% means no effect; nearly all actives have a fitted effect of over 50% in size
SW480 rereplic: inducers of DNA re-replication in SW480 colon cancer cells; SW480 DNA re-replication, Hoechst DNA content imaging, 48 h; Potency, µM (highest dose often 46.1 µM), inactives show top-dose re-replication activation, actives largely listed as activators; 1.8% of 340,000 active; note: potency is the fitted concentration of half-maximal effect; % of control where 0% means no effect; nearly all actives have a fitted effect of over 55% in size
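DNA re-replication was detected as more nuclei of elevated Hoechst intensity after 48 hr exposure to compound (23 nL pinned per well of 250 cells).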
IL-1B inflam inh: inflammasome signaling inhibition, IL-1 beta readout | activity change, % at 57.5 µM | 4.7% of 360,000 active | AID 743279 | THP-1 LPS/ATP IL-1B secretion, AlphaLISA, 16 h; stronger effect = lower value; in the data active = activity change below about -50%; inconclusive = mostly about -30% to -49%; note: % is set by controls: 0 for no effect and ±100 for the full control effect
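Secreted IL-1B measured by AlphaLISA bead assay after 16 h compound exposure of THP-1 cells; compounds (final up to 57.5 uM) added 1 h before LPS (250 ng/mL) and ATP (1.25 mM) stimulation; lower signal means less secretion.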
RORgamma inh: ROR gamma (mouse) transcription inhibition. P51450. Drosophila S2 Gal4-RORgamma UAS-luciferase reporter, 20 h. Potency, µM (titrated, usually from 53.6 µM), for the others: top-dose activity change, negative = inhibition, actives largely listed as inhibitors. 5.4% of 310,000 active. AID 2551; note: potency is the fitted concentration of half-maximal effect; % is set by controls: 0 for no effect and ±100 for the full control effect; nearly all actives have a fitted effect of over 60% in size
Target sequence (P51450 whole entry, looked up, the tested form may be a part): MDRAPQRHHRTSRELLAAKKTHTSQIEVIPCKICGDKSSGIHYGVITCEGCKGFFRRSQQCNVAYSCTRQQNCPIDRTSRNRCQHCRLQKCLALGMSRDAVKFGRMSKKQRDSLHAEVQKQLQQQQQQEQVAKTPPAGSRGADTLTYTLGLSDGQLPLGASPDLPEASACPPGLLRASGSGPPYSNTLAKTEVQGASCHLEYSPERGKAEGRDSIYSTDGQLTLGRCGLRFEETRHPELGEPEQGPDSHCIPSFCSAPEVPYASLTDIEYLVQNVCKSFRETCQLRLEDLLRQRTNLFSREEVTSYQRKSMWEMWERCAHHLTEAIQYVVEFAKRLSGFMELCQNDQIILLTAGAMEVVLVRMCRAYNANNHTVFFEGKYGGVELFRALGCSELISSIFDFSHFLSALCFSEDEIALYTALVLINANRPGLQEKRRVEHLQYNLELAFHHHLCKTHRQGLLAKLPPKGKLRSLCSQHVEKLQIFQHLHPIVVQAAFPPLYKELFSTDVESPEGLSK
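Luciferase reporter read in Schneider cells carrying Gal4-RORγ (mouse) and UAS-Photinus luciferase; cells given compound 1 h before 700 uM copper sulfate induction, then incubated 20 h at ambient temperature.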
Active calls of the source: *; i = inactive; ? = inconclusive; nt = no result given; [ ] = remark or other dose. Sampled rows, rich in hits. Any-hit rate of the full collection: about 11%. Unless noted, calls come from the whole dose curve; as a rule, active = well fitted curve in the direction sought with a large enough effect; inconclusive = small, poorly fitted or top-dose-only effect, or another doubt; inactive = no such curve, though single readings can be large; an effect the other way counts as inactive or inconclusive.

SMILES	VP16 counter	MCF10A rerep	SW480 rereplic	IL-1B inflam inh	RORgamma inh
COc1ccc(/C=C2/SC(=S)N(CCCC(=O)Nc3cccc(O)c3)C2=O)cc1	2.5µM*	?	?	-79*	0.32µM*
CC(Nc1nc(-c2ccncc2)nc2ccccc12)c1ccccc1 (centres undefined)	-2%	25%	?	74	?
Cc1nc(-c2cccc(NC(=O)c3ccc(-n4nccc4C)cc3)c2)cs1	nt	?	-4%	-84*	nt
Cc1cc(C(=O)N/N=C/c2ccc(-c3ccc(C)c(Cl)c3)o2)n[nH]1	-10%	9%	-8%	1	?
O=C(NCC(c1ccccc1Cl)N1CCCC1)c1ccc(N2CCCC2=O)cc1 (centres undefined)	nt	14%	2%	-12	nt
Cc1ccc(C(=O)Nc2cnc3ccccc3c2)cc1	2.8µM*	16%	-3%	-22	3.2µM*
COc1ccc(-c2ccc(C(=O)NCc3ccc(F)c(F)c3)c3occc23)c(C)c1	nt	nt	nt	-59*	nt
CN1CCN(C2=Cc3cc(Cl)ccc3Sc3cc(F)ccc32)CC1	0%	13µM*	?	-100*	-11%
O=C(CSc1nc2ccccc2c(=O)n1CCCN1CCOCC1)Nc1ccc(F)c(Cl)c1	nt	?	22%	?	nt
C#CCOCCOCCOCCNc1nc(N2CCN(C(=O)CCCCCCCCCCNC(=O)[C@@H](CCC(=O)O)n3cc(CCCCCN)nn3)CC2)nc(N2CCN(C(=O)CCCCCCCCCCNC(=O)[C@H](CCCCN)n3cc(C[C@@H](C)CC)nn3)CC2)n1	nt	?	-7%	?	nt
CN(C(=O)COc1ccccc1C(=O)NCCOc1ccccc1)c1ccccc1	7.9µM*	18µM*	1%	-97*	?
CN(C)CCCOC(=O)c1sc2ccccc2c1Cl	2%	6%	-6%	?	-3%
Cc1cccn2c(=O)c3cc(C(=O)NCc4ccco4)c(=N)n(CCc4ccccc4)c3nc12	-10%	2.9µM*	18µM*	-85*	-5%
Cc1cc(C)n2nc(C(=O)OCC(=O)c3ccccc3)nc2n1	nt	?	8.2µM*	0	nt
COCCn1c(=O)c(-c2ccc(Cl)cc2)nc2cnc(N(C)C)nc21	7%	nt	nt	nt	-2%
COc1ccccc1-c1cc(-c2ccc(O)cc2)nc(N)c1C#N	0%	13%	-5%	-7	5%
COc1ccccc1N=Cc1c(C)[nH]n(-c2ccc(C)cc2C)c1=O	0%	2%	2%	22	0%
O=c1c(-c2ccc(Cl)cc2)nc2cnc(N3CCOCC3)nc2n1C[C@H]1CCCO1	6%	nt	nt	nt	-6%
Cc1ccc(C(=O)NCCn2cc(SCC(=O)Nc3nnc(C)s3)c3ccccc32)cc1	1%	12%	2%	-25	14µM*
Cc1ccc(S(=O)(=O)Nc2ccc(N3CCCCC3)cc2)cc1	-4%	11%	17%	5	18%
CCC(=O)Nc1nnc(-c2ccccn2)o1	0%	-14%	-7%	10	?
COc1ccc(NC2=C(NCCO)C(=O)c3ccccc3C2=O)cc1	3%	?	18µM*	11	-7%
Cc1cccc(COCC(CC(C)C)N2CCN(C(=O)c3ccc(C(C)(C)C)cc3)CCC2=O)c1 (centres undefined)	-7%	?	-4%	-73*	-3%
COc1ccc(C(=O)COC(=O)c2ccccc2O)c(OC)c1	nt	7%	-2%	0	nt
COc1ccc(NS(=O)(=O)c2cc(NC(=O)c3ccncc3)ccc2N2CCOCC2)cc1	4%	7%	-1%	-10	6%
SMILES	VP16 counter	MCF10A rerep	SW480 rereplic	IL-1B inflam inh	RORgamma inh
Cc1ccc(Cc2c(-c3ccco3)nc3c(C)cc(Br)cn23)cc1	nt	nt	nt	-70*	nt
Cc1ccc(C(=O)/C=C\NCc2ccccc2)cc1	?	?	-10%	?	7%
Cc1ccsc1C(=O)OCC(=O)NC1CCCC(C)C1C (centres undefined)	nt	6%	-3%	0	nt
CCN1CCCC1CNC(=O)c1ccc(Sc2ccccc2Cl)c([N+](=O)[O-])c1 (centres undefined)	1%[10 µM]	?	-5%	-50*	?
CCOc1ccccc1C=NNC(=O)CCCCC(=O)NN=Cc1ccccc1OCC	nt	16%	10%	11	nt
O=C(NC(=S)Nc1ccc(S(=O)(=O)N2CCCCCC2)cc1)c1cccs1	6.3µM*	20%	0%	20	2.8µM*
C#CCOCCOCCOCCNc1nc(N2CCN(C(=O)CCCCCCCCCCNC(=O)Cn3cc(C[C@@H](C)O)nn3)CC2)nc(N2CCN(C(=O)CCCCCCCCCCNC(=O)[C@@H](CCSC)n3cc(CCO)nn3)CC2)n1	nt	?	?	2	nt
COc1cccc(NC(=S)NNC(=O)Cn2nc([N+](=O)[O-])cc2C)c1	-1%[10 µM]	-16%	80%	18	-26%
CCCCN(CC)c1nc(C)nc2c1c(C)c(C)n2-c1c(C)cc(C)cc1C	?	nt	nt	nt	2.2µM*
COc1ccc(OC)c(S(=O)(=O)N/N=C\c2c[nH]c3ccccc23)c1	-18%	-24%	24%	i	?
Cc1cc(N2C(=O)C3C4C=CC(C4)C3C2=O)ccc1NC(=O)c1cccs1 (centres undefined)	0%	3%	-2%	-13	27%
CCC(CO)Oc1cc(NCc2cc(C)cc(C)c2)c2ncn(C(C)C)c2c1 (centres undefined)	nt	2%	12%	19	nt
Cc1nc2ccccc2c(=O)n1CCc1ccccc1	0%	14%	-4%	38	30%
Cc1nc(NC(=O)CSc2nc3cccnc3n2Cc2ccccc2)sc1C	?	23µM*	13%	-21	13µM*
CN(C)c1ccc(CNC(=O)[C@@]2(C)C=C[C@@H](Cc3ccccc3)N2C)cc1	-11%	nt	nt	nt	14%
O=C(CN1C(=O)/C(=C/c2cccc(Cl)c2)SC1=S)NC1C=CS(=O)(=O)C1 (centres undefined)	?	15µM*	?	-63*	13µM*
O=S(=O)(c1cccc(-c2csc(N/N=C/c3ccco3)n2)c1)N1CCOCC1	16%	15%	1%	-72*	21%
O=[N+]([O-])c1cccc(/C=N/Nc2nc(N3CCCCC3)nc(N3CCCCC3)n2)c1	-2%	1%	-4%	50	-8%
O=C1c2c(O)ccc([N+](=O)[O-])c2C(=O)c2c([N+](=O)[O-])ccc(O)c21	11µM*	nt	nt	nt	6.3µM*
CCC1Nc2ncnc(N3CCCCC3)c2N(Cc2ccc(OC)cc2)C1=O (centres undefined)	nt	17%	-5%	21	nt
O=C1OC(c2ccccc2)Cc2cc(C(=O)N3CCN(c4ccc(F)cc4)CC3)ccc21 (centres undefined)	nt	14%	-1%	-13	nt
Cc1ccc(NC(=O)CN(C)C(=O)COc2ccc(Br)cc2)cc1	nt	nt	nt	-15	nt
O=C(O)c1ccc(C[n+]2c(-c3ccccc3)csc2Nc2ccccc2)cc1	-17%	?	0%	-8	5.6µM*
